The panel holds about 79,000 compounds, 15% with a hit somewhere; the sample as a whole holds those more often. Unmarked numbers belong to inactive results. Active and inactive are the calls of the source. No stated cut-off is given here; in the data, active means growth inhibition above about 70%; inactive means the rest.
Test: NCI Yeast Anticancer Drug Screen. Data for the sgs1 strain (AID 173);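 further: 0% = growth of vehicle-only control cultures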
Details: S. cerevisiae sgs1 mutant, stronger effect = higher value
Protocol: Growth inhibition of yeast strains with defined genetic alterations is measured as a screen for potential anti-cancer activity. Selected strains with alterations in DNA damage repair or cell cycle control were exposed to compounds and growth inhibition was measured relative to vehicle treated controls. The strain used in this assay is sgs1

Compound | growth inhibition (at 1.2 µM) | growth inhibition (at 3.7 µM) | growth inhibition (at 11.0 µM) | growth inhibition (at 33.0 µM) | growth inhibition (at 100.0 µM)
Cc1nc(-c2ccccc2)c(-c2ccccc2)s1 | -11% | -1% | 6% | 86% (active) | 98% (active)
COc1ccc2nc3c([N+](=O)[O-])ccc(NCCN(C)C)c3c(NCCN(C)C)c2c1 | 3% | 6% | 2% | 2% | 2%
C[C@H](CCC(=O)NN)[C@H]1CC[C@H]2[C@@H]3CC[C@@H]4C[C@H](O)CC[C@]4(C)[C@H]3CC[C@]12C | 2% | 3% | 4% | 4% | 6%
Cn1ccnc1Oc1ccc(Cl)cc1 | -15% | -5% | 15% | 83% (active) | 98% (active)
C/C(=N\O)C1CC2C=C(C#N)C1N(Cc1ccccc1)C2 (stereo not given) | 1% | 1% | 4% | 9% | 17%
CSc1nc(=S)[nH]c2c1c(C)nn2-c1ccccc1 | 7% | -1% | 9% | 16% | 39%
CC(C)/C(Cl)=N\OC(=O)Nc1ccc(F)cc1 | -1% | -2% | 13% | 89% (active) | 99% (active)
N#CC(C(=O)Nc1ccccc1)C1=C(Cl)C(=O)c2ccccc2C1=O (stereo not given) | 8% | 41% | 96% (active) | 97% (active) | 96% (active)
